Several values for one entry are separate records, joined by “and”; a condition that tells them apart may be missing. Equal entries are not always repeated. Records with an inconclusive call do not appear. Activity calls are given as the source filed them. Unless noted, calls follow the shape of the dose curve; as a rule, active = well fitted curve in the direction sought with a large enough effect; inconclusive = small, poorly fitted or top-dose-only effect, or another doubt; inactive = no such curve, though single readings can be large; an effect the other way counts as inactive or inconclusive.
How the values were obtained:
[1] = biological target: Glucagon-like peptide 1 receptor (Homo sapiens) (UniProt P43220); test: qHTS of GLP-1 Receptor Agonists: LOPAC Validation (AID 624148);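 also: 0% is about no effect; higher luminescence signal means agonism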
Outline: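 HEK293 cells stably co-expressing a cAMP-responsive luciferase reporter and a hypersensitive GLP-1R were plated 12 h at 37 °C and exposed to compounds for 4-6 hr at 37 °C, 5% CO2. Luminescence was read 12 min after adding detection reagent.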

[2] = qHTS of Nrf2 Activators: LOPAC Validation (AID 624149); also: 0% is about no effect
Outline: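 Following overnight seeding in 5% FBS OPTI-MEM, AREc32_Fluc cells receive compounds for a 24 hr incubation at 37 deg C with 5% CO2. Steady-Glo is added, and after 30 min at RT luminescence is recorded.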

[3] = HTS Assay for Allosteric Antagonists of the Human D2 Dopamine Receptor: Hit Validation in HTRF (AID 624455); also: potency is read from the fitted curve at half-maximal effect;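 also: stable D1 dopamine receptor cell line scored for blocking the D1 response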
Outline: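 Validation of hits used D1 receptor stably expressed in cells with HTRF detection of response inhibition; origin screen measured calcium flux following EC80 dopamine in a force-coupled, inducible Hek293 Trex D2 cell line.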

[4] = Cytotoxicity counterscreen for NFkB agonists and antagonists (AID 624476);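 also: cells exposed to compound for 48 hours; % is scaled to controls: 0 for no effect and ±100 for the full control effect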
[5] = qHTS Assay for Identification of Small Molecule Agonists for NFkB Signaling Pathway. (AID 624478);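 also: compounds tested together with TNF alpha at its EC50 of 10 pM; 0% is about no effect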
Outline: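 Assay medium contained 0.5% FBS and 10 mM HEPES pH 7.3. Compounds were added together with TNF alpha (10 pM final), incubated 5 h at 37 C, and the beta-lactamase signal was measured fluorometrically.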

[6] = qHTS Assay for Identification of Small Molecule Antagonists for NFkB Signaling Pathway. (AID 624479; calls by dose curve;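 also: pathway stimulated with TNF alpha; % is scaled to controls: 0 for no effect and ±100 for the full control effect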)
[7] = Cell Proliferation Assay against the TMD8 Cell Line (AID 651645); conditions: TMD8 DLBCL cell line proliferation/viability; at 46.1 µM (top of the series) unless noted;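 also: cells exposed to compound for 48 h before reading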
Outline: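 500 TMD8 cells/well, RPMI + Glutamax, no phenol red, 5% FBS; cpd added immediately; 48 h, 37C, 5% CO2; CellTiter-Glo, luminescence. Controls: DMSO = 100%, bortezomib 9.2 uM final = 0%.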

[8] = Cell Proliferation Assay against the HBL1 Cell Line (AID 651646); conditions: HBL1 DLBCL cells; at 46.1 µM (top of the series) unless noted;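 also: cells exposed to compound for 48 h before reading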
Outline: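 After a 48 h incubation of 500 HBL1 cells/well in phenol red-free RPMI plus 5% FBS, relative luciferase units from CellTiter-Glo gave percent activity against DMSO and 9.2 uM bortezomib (final) controls.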

[9] = Cell Proliferation Assay against the TMD8 Cell Line (Caspase readout at 16 hrs) (AID 651712);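 also: 0% = DMSO and 100% = 9.2 µM bortezomib caspase activation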
Outline: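 16 h, 37 °C, TMD8 (500 cells/well), RPMI/5% FBS no phenol red; Caspase-Glo 3/7, 15 min RT, luminescence; %act: DMSO 0, bortezomib 9.2 uM final 100.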

[10] = Cell Proliferation Assay against the TMD8 Cell Line (Caspase readout at 8 hrs) (AID 651713);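 also: 0% = DMSO and 100% = 9.2 µM bortezomib caspase signal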
Outline: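 Luminescent caspase 3/7 assay; TMD8 cells, 8 h treatment at 37C, 5% CO2. Normalisation: DMSO 0%, 9.2 uM bortezomib 100%.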

[11] = qHTS assay for small molecule disruptors of the mitochondrial membrane potential - 1 hr assay (AID 651754; calls by dose curve; also: nearly all actives have a fitted effect of over 35% in size; also: potency is read from the fitted curve at half-maximal effect)
Outline: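 In this qHTS format, a 1 hr compound treatment of HepG2 cells precedes Mito-MPS staining, and membrane potential is judged from aggregate (red) against monomer (green) fluorescence intensity.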

[12] = qHTS assay for small molecule disruptors of the mitochondrial membrane potential - 5 hr assay (AID 651755; calls by dose curve; also: nearly all actives have a fitted effect of over 40% in size; also: potency is read from the fitted curve at half-maximal effect)
Outline: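 Seed HepG2 overnight, add compound, incubate 5 hr at 37C and 5% CO2, stain 30 min with Mito-MPS, then measure monomer (490/535 nm) and aggregate (540/590 nm) fluorescence.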

[13] = qHTS assay to identify small molecules that stimulate interleukin-8 (IL-8) secretion (AID 651758; active = well fitted activation curve with a large enough effect in the signal ratio; the % refers to the signal ratio; also: 0% is about no effect)
Outline: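 Quantitative HTS in THP-1 monocytic cells at 2000 cells per well, with 16 hrs compound incubation at 37 C. IL-8 in the medium was then quantified by HTRF immunoassay, read after 1-3 hrs at room temperature.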

[14] = biological target: Tumor necrosis factor (Homo sapiens) (UniProt P01375); test: qHTS assay to identify small molecules that stimulate Tumor Necrosis Factor-alpha (TNF-alpha) secretion (AID 651757; active = well fitted curve in the direction sought with a large enough effect in the signal ratio; the % refers to the signal ratio; also: 0% is about no effect)
Outline: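 Using 3000 THP-1 cells per well, compounds and controls were applied for 17 hrs at 37 C. Detection followed with two labeled anti-TNF-alpha antibodies (cryptate donor, XL665 acceptor) for 3 hr at room temperature, measured by TR-FRET.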

[15] = qHTS assay for environmental chemicals that activate the Aryl hydrocarbon Receptor (AhR) signaling pathway (AID 651777); conditions: 1A2-DRE human hepatoma cells, luciferase, 24 h; activation: stronger effect = higher value; also: % of control where 0% means no effect; nearly all actives have a fitted effect of over 15% in size
Outline: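 AhR activation is scored as a rise in luciferase from a stable DRE–CYP1A2 promoter construct in human hepatoma cells. Treatment lasts 24 hr at 37 C; detection uses One-Glo after 30 min at room temperature.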

[16] = biological target: Peroxisome proliferator-activated receptor alpha (Homo sapiens) (UniProt Q07869); test: qHTS assay for small molecule agonists of the peroxisome proliferator-activated receptor alpha (PPARalpha) signaling pathway (AID 651778); conditions: PathHunter PPARalpha complementation, chemiluminescence, 6 h; max response: stronger effect = higher value; also: % of control where 0% means no effect
Outline: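 Cells plated at 2,000/well and held overnight at 37 C, 5% CO2, then compound added by pin tool for 6 hr; after PathHunter detection reagent and 60 min at room temperature, chemiluminescence from enzyme complementation was read.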

[17] = qHTS assay for small molecule agonists of the antioxidant response element (ARE) signaling pathway (AID 651741; active = well fitted activation curve with a large enough effect in the signal ratio; the % refers to the signal ratio; also: potency is read from the fitted curve at half-maximal effect)
Outline: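 Beta-lactamase reporter expression driven by the antioxidant response element in HepG2 cells was detected by fluorescence with LiveBLAzer B/G FRET substrate (2 h, room temperature) following 16 h compound treatment at 37 C.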

[18] = qHTS assay for small molecule activators of the nuclear factor-kappa B (NF-kB) signaling pathway (AID 651749; active = well fitted activation curve with a large enough effect in the signal ratio; the % refers to the signal ratio; also: % of control where 0% means no effect); conditions: NF-kB-bla ME-180 cells, beta-lactamase FRET ratio, 16 h; stronger effect = higher value
Outline: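 Beta-lactamase reporter expression, controlled by NF-kB response elements in ME-180 cells, was quantified fluorometrically via FRET disruption; cells at 2,000/well had been incubated with 23 nL test compound for 16 hr.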

[19] = qHTS assay for small molecule activators of the p53 signaling pathway (AID 651743; active = well fitted activation curve with a large enough effect in the signal ratio, not every such curve was filed as active; the % refers to the signal ratio; also: % of control where 0% means no effect); conditions: HCT-116 p53RE-bla, beta-lactamase FRET ratio, 16 h; activation: stronger effect = higher value
Outline: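 Here HCT-116 cells with an integrated p53-responsive beta-lactamase gene were incubated with compounds (16 hours, 37 C) after a 5-hour plating period; beta-lactamase activity was detected as fluorescence intensity via B/G FRET substrate.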

Peroxisome proliferator-activated receptor alpha (Homo sapiens), sequence (Q07869 whole entry, looked up): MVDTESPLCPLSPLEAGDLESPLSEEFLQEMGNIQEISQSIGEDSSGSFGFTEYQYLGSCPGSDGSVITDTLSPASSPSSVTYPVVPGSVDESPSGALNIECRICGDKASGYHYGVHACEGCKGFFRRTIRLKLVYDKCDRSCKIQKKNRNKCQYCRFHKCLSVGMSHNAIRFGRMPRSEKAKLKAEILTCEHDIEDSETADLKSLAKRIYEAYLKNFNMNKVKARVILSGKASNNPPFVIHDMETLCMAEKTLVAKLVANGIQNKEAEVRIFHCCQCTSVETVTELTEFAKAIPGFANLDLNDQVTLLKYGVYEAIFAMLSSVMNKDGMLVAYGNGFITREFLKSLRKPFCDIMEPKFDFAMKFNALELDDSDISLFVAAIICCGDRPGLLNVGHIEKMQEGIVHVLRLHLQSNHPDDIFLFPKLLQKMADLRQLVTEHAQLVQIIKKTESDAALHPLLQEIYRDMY
Glucagon-like peptide 1 receptor (Homo sapiens), sequence (P43220 whole entry, looked up): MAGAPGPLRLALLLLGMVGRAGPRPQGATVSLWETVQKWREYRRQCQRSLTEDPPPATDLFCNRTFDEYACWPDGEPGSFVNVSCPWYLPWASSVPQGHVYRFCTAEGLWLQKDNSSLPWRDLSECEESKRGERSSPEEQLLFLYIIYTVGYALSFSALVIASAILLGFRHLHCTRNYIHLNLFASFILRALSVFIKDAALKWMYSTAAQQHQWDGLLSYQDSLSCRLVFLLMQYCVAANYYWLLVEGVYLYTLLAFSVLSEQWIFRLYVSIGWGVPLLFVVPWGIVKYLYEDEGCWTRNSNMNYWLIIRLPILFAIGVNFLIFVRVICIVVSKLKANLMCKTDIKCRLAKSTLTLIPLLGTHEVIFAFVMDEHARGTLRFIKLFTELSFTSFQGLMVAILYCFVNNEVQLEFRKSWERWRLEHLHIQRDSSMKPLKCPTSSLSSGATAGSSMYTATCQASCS
Tumor necrosis factor (Homo sapiens), sequence (P01375 whole entry, looked up): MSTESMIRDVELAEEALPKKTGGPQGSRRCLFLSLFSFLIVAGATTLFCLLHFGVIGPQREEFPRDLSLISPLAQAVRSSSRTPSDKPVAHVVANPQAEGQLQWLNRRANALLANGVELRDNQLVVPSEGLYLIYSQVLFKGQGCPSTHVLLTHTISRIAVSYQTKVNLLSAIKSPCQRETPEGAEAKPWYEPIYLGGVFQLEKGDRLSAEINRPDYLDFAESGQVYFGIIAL

C[C@H]1c2cccc(O)c2C(O)=C2C(=O)[C@]3(O)C(O)=C(C(N)=O)C(=O)[C@@H](N(C)C)[C@@H]3[C@@H](O)[C@@H]21
inactive: Potency [1] | outcome [2] | Potency [3]

Cc1cc(C(C)(C)C)cc(C)c1CC1=NCCN1
inactive: Potency [1] | outcome [2] | Potency [3]

Cc1cc(C(C)(C)C)c(O)c(C)c1CC1=NCCN1
inactive: Potency [1] | outcome [2] | Potency [3]

Cc1cnc(C(=O)NCCc2ccc(S(=O)(=O)NC(=O)NC3CCCCC3)cc2)cn1
inactive: Potency [1] | outcome [2] | Potency [3]

CN1C(C(=O)Nc2ccccn2)=C(O)c2ccccc2S1(=O)=O
inactive: Potency [1] | outcome [2] | Potency [3]

CCCNCC(O)COc1ccccc1C(=O)CCc1ccccc1 (stereo unspecified)
inactive: Potency [1] | outcome [2] | Potency [3]

CN1CCN(C2=Nc3cc(Cl)ccc3Nc3ccccc32)CC1
inactive: Potency [1]

O=C1N(c2ccccc2)c2ccccc2C1(Cc1ccncc1)Cc1ccncc1
inactive: Potency [1] | outcome [2] | Potency [3]

CC(C)NCC(O)COc1ccc(CCOCC2CC2)cc1 (stereo unspecified)
inactive: Potency [1] | outcome [2] | Potency [3]

COc1cc2nc(N(C)CCCNC(=O)C3CCCO3)nc(N)c2cc1OC (stereo unspecified)
inactive: Potency [1] | outcome [2] | Potency [3]

CC12CC3CC(C)(C1)CC(N)(C3)C2
inactive: Potency [1] | outcome [2] | Potency [3]

COc1cc2nc(N3CCN(C(=O)c4ccco4)CC3)nc(N)c2cc1OC
inactive: Potency [1] | outcome [2] | Potency [3]

CN1CCN(CCCN2c3ccccc3Sc3ccc(Cl)cc32)CC1
inactive: Potency [1] | outcome [2] | Potency [3]

CNCCCC12CCC(c3ccccc31)c1ccccc12
inactive: Potency [1] | outcome [2] | Potency [3]

CN(C)CCC=C1c2ccccc2C=Cc2ccccc21
inactive: Potency [1] | outcome [2] | Potency [3]

Nc1nnc(-c2cccc(Cl)c2Cl)c(N)n1
inactive: Potency [1] | outcome [2] | Potency [3]

Fc1ccc([C@@H]2CCNC[C@H]2COc2ccc3c(c2)OCO3)cc1
inactive: Potency [1] | outcome [2] | Potency [3]

COc1cc2nc(N3CCN(C(=O)C4COc5ccccc5O4)CC3)nc(N)c2cc1OC (stereo unspecified)
inactive: Potency [1] | outcome [2] | Potency [3]

NCCc1cnc[nH]1
inactive: Potency [1] | outcome [2] | Potency [3]

COC(=O)Nc1nc2ccc(C(=O)c3cccs3)cc2[nH]1
inactive: Potency [1] | outcome [2] | Potency [3]

NC(=O)OCC(COC(N)=O)c1ccccc1
inactive: Potency [1] | outcome [2] | Potency [3]

CCC1(C)CC(=O)NC1=O (stereo unspecified)
inactive: Potency [1] | outcome [2] | Potency [3]

CS(=O)(=O)Nc1ccc([N+](=O)[O-])cc1Oc1ccccc1
inactive: Potency [1] | outcome [2] | Potency [3]

CN1CCC(=C2c3ccccc3C=Cc3ccccc32)CC1
inactive: Potency [1] | outcome [2] | Potency [3]

CN(C)c1nc(N(C)C)nc(N(C)C)n1
inactive: Potency [1] | outcome [2] | Potency [3]

CC[N+](CC)(CC)CCOc1cccc(OCC[N+](CC)(CC)CC)c1OCC[N+](CC)(CC)CC
inactive: Potency [1] | outcome [2] | Potency [3]

Clc1ccc2c(c1)C(N1CCNCC1)=Nc1ccccc1O2
inactive: Potency [1] | outcome [2] | Potency [3]

O=C1c2c(O)ccc(O)c2C(=O)c2c(NCCNCCO)ccc(NCCNCCO)c21
inactive: Potency [1] | outcome [2]

CN1CCC(=C2c3ccccc3CC(=O)c3sccc32)CC1
inactive: Potency [1] | outcome [2] | Potency [3]

NC(=O)NO
inactive: Potency [1] | outcome [2] | Potency [3]

Nc1nc2c(ncn2COC(CO)CO)c(=O)[nH]1
inactive: Potency [1] | outcome [2] | Potency [3]

NCCCCCC(=O)O
inactive: Potency [1] | outcome [2] | Potency [3]

Cn1ccc2cc3c(cc21)CCN3C(=O)Nc1cccnc1
inactive: Potency [4] | outcome [5] | Potency [6] | Potency [9] | Potency [10]
88.1%: viability, percent of control [8]
102%: viability (% of control) [7]

O=c1c(-c2ccc(O)cc2)coc2cc(O)cc(O)c12
active: Potency [11] 5.96 µM | Potency [12] 7.5 µM
inactive: outcome [13]

COc1ccc2[nH]cc(CCNC(C)=O)c2c1
inactive: outcome [13]

CC(C)C(=O)Nc1ccc([N+](=O)[O-])c(C(F)(F)F)c1
inactive: Potency [1] | outcome [2] | Potency [3] | outcome [14] | activation [15] 3.62% and 3.92% | max response [16] -5.17% and -3.96%

Clc1ccc(C(c2ccccc2Cl)C(Cl)Cl)cc1 (stereo unspecified)
inactive: Potency [1] | outcome [2] | Potency [3] | activation [18] 2.3% | outcome [14] | activation [15] 2.12% and 0.378% | max response [16] 18.7%
active: Potency [17] 66.8 µM | Potency [11] 29.8 µM | Potency [12] 37.6 µM

CC(C)NCC(O)c1ccc(O)c(O)c1 (stereo unspecified)
inactive: outcome [2] | Potency [3] | Potency [11] | Potency [12] | outcome [14] | activation [15] 0.956% and 0.375% | max response [16] -1.03% and -0.0809%

CC(CCc1ccc(O)cc1)NCCc1ccc(O)c(O)c1 (stereo unspecified)
active: Potency [3] 3.26 µM
inactive: outcome [2]

COc1ccc(CCN(C)CCCC(C#N)(c2ccc(OC)c(OC)c2)C(C)C)cc1OC (stereo unspecified)
inactive: outcome [2] | Potency [3] | Potency [4] | outcome [5] | Potency [6] | activation [19] -2.6% | outcome [14]
